Measured values taken from the supplement of paper PMC10849652.
Of roughly 7,900 targets only a part is listed; those with a hit were picked by preference. About 0.6% of all pairs of compound and target were hits. A number with no mark means an inactive call.

Columns and labels:
Experiment in all cases: log2 fold change, soluble protein after heating vs DMSO (PISA); higher = thermal stabilisation; K562 cells, 10 uM, 30 min; active = over 0.2 and 3.5 SD of the protein, either way, in both replicates (recomputed)
bafetinib = compound: Cc1ccc(NC(=O)c2ccc(CN3CC[C@H](N(C)C)C3)c(C(F)(F)F)c2)cc1Nc1nccc(-c2cncnc2)n1 [bafetinib]
Method in brief: (§1)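 K562 cells (2×10^6 cells/mL) were treated with 10 μM compound for 30 min, and aliquots were heated for 3 min over 48°C-58°C. Pooled aliquots were extracted in PBS with 0.5% NP-40 at 4°C, and the supernatant after 21,000xg for 90 min was measured by TMTpro 16plex LC-MS/MS with channel sums equalised. Reported thermal stability, relative to control samples and from duplicates, is a log2 fold change.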

[1] = compound: Cc1cccc(CC(=O)N2CCc3c2ccc(-c2cn(C)c4ncnc(N)c24)c3F)n1
Method in brief: as §1

nilotinib = compound: Cc1cn(-c2cc(NC(=O)c3ccc(C)c(Nc4nccc(-c5cccnc5)n4)c3)cc(C(F)(F)F)c2)cn1 [nilotinib]
Method in brief: as §1

[2] = compound: Cc1nc(Nc2n[nH]c3c2CN(C(=O)N[C@H](CN(C)C)c2ccccc2)C3(C)C)c2sccc2n1
Method in brief: as §1

dasatinib = compound: Cc1nc(Nc2ncc(C(=O)Nc3c(C)cccc3Cl)s2)cc(N2CCN(CCO)CC2)n1 [dasatinib]
Method in brief: as §1

[3] = compound: Cc1ncc(-c2ccnc(Nc3ccc(S(C)(=O)=O)cc3)n2)n1C(C)C
Method in brief: as §1

[4] = compound: Cn1cc(-c2ccc3c(c2)CCN3C(=O)Cc2cccc(C(F)(F)F)c2)c2c(N)ncnc21
Method in brief: as §1

[5] = compound: Cn1cc(-c2ccc3nnc(C(F)(F)c4ccc5ncccc5c4)n3n2)cn1
Method in brief: as §1

tipifarnib = compound: Cn1cncc1[C@@](N)(c1ccc(Cl)cc1)c1ccc2c(c1)c(-c1cccc(Cl)c1)cc(=O)n2C [tipifarnib]
Method in brief: as §1

mubritinib = compound: FC(F)(F)c1ccc(/C=C/c2nc(COc3ccc(CCCCn4ccnn4)cc3)co2)cc1 [mubritinib]
Method in brief: as §1

UniProt Q32M88, sequence (Q32M88 whole entry, looked up): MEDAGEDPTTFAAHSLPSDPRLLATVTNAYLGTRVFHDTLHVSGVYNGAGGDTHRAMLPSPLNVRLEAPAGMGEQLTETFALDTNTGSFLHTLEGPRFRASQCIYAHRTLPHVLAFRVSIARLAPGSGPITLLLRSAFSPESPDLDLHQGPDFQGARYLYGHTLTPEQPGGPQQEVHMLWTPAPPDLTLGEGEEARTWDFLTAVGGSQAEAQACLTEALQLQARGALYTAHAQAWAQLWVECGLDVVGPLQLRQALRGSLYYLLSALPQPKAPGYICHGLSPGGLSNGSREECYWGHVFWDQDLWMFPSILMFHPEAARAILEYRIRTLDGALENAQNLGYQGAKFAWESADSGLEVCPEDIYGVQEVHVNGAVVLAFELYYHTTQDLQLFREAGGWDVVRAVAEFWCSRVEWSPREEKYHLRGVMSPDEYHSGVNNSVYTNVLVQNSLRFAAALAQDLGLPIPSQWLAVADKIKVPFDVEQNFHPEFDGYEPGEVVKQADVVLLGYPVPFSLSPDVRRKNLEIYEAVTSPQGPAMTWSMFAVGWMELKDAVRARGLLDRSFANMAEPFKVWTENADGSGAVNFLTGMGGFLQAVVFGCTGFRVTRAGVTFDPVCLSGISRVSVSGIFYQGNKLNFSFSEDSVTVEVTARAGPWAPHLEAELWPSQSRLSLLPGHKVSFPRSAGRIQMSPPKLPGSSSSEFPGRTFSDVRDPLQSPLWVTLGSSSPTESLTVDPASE
UniProt Q9P2B2, sequence (Q9P2B2 whole entry, looked up): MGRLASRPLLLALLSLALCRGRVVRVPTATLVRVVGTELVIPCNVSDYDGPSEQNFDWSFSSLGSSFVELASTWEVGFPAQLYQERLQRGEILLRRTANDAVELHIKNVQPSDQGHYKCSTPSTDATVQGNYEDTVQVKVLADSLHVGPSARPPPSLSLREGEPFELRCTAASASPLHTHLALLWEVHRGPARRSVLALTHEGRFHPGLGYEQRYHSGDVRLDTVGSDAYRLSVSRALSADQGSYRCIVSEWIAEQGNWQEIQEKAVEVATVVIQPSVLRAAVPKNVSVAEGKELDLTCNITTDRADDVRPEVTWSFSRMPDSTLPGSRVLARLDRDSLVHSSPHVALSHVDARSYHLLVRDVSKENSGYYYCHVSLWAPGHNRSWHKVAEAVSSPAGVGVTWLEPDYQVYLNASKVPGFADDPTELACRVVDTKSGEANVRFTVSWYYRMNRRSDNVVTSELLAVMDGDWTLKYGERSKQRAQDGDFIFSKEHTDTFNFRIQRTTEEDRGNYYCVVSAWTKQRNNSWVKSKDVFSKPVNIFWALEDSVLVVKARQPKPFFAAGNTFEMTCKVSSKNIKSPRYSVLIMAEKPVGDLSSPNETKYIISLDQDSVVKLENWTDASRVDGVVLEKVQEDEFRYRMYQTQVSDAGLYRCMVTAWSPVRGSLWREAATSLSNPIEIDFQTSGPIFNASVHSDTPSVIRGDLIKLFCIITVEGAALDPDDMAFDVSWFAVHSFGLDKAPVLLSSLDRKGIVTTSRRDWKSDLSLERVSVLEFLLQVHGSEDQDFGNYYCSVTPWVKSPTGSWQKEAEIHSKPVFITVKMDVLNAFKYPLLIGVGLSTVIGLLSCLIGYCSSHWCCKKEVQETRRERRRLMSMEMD
UniProt Q8NCC3, sequence (Q8NCC3 whole entry, looked up): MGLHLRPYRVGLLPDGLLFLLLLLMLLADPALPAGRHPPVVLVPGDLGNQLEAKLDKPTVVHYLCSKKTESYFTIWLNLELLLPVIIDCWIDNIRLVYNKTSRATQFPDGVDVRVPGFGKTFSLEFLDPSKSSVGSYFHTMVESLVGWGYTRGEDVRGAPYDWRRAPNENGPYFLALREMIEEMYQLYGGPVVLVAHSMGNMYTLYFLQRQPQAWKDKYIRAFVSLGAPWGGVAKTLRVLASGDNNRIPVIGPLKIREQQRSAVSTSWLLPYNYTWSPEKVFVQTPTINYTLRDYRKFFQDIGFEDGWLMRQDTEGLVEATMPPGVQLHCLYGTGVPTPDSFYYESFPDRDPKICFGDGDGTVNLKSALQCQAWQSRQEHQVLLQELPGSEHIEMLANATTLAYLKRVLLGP
UniProt P0CG38, sequence (P0CG38 whole entry, looked up): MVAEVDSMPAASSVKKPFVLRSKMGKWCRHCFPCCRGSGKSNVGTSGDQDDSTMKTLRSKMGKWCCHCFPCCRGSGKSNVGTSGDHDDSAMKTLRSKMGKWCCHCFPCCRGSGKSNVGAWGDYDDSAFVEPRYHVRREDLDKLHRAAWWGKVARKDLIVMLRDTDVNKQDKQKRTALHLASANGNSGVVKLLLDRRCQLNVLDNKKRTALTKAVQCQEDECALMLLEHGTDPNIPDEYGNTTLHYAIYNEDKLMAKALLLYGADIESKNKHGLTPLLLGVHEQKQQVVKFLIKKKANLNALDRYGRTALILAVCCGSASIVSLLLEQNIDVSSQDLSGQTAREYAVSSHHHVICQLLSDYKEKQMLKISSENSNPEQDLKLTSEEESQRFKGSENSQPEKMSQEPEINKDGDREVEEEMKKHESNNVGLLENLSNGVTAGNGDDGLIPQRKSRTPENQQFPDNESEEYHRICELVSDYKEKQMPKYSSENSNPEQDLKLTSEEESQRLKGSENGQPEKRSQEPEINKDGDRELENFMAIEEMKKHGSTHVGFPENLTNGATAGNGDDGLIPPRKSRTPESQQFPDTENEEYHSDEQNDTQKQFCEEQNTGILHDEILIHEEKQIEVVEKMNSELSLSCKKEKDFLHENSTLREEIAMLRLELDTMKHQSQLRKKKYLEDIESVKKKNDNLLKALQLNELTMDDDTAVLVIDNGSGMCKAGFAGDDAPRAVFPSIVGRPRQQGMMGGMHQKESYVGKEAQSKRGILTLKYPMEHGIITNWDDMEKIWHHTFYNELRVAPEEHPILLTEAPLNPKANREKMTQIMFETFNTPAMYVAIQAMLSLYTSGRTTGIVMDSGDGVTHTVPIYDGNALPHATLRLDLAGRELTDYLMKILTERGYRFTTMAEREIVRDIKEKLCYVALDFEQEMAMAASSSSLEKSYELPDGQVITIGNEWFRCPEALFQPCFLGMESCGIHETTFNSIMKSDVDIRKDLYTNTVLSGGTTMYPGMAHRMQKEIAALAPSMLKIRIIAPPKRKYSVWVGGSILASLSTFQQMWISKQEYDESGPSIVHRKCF
UniProt Q9H307, sequence (Q9H307 whole entry, looked up): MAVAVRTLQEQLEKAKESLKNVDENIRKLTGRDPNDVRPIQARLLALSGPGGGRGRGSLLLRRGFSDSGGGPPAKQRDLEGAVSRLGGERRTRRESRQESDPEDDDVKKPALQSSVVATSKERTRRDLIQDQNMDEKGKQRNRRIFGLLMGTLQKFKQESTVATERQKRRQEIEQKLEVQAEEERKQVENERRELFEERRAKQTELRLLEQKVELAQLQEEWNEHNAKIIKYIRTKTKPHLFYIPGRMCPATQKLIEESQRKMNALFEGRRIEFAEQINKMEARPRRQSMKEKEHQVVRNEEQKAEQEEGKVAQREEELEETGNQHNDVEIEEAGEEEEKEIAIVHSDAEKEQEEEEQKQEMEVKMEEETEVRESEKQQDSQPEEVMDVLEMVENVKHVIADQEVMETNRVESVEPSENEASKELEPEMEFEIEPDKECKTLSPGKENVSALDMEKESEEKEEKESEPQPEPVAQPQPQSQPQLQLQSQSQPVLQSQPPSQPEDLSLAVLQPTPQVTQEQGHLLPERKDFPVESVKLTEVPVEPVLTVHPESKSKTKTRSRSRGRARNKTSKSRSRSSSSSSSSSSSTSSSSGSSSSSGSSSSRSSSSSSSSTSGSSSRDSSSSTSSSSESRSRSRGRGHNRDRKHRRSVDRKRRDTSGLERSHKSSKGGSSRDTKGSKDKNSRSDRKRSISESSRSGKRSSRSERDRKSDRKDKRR
UniProt Q15185, sequence (Q15185 whole entry, looked up): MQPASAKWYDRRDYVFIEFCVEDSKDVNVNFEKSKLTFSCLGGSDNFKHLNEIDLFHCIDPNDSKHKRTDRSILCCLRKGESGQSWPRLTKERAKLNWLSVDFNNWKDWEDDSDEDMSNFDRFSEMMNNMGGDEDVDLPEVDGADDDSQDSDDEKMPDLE
UniProt O43395, sequence (O43395 whole entry, looked up): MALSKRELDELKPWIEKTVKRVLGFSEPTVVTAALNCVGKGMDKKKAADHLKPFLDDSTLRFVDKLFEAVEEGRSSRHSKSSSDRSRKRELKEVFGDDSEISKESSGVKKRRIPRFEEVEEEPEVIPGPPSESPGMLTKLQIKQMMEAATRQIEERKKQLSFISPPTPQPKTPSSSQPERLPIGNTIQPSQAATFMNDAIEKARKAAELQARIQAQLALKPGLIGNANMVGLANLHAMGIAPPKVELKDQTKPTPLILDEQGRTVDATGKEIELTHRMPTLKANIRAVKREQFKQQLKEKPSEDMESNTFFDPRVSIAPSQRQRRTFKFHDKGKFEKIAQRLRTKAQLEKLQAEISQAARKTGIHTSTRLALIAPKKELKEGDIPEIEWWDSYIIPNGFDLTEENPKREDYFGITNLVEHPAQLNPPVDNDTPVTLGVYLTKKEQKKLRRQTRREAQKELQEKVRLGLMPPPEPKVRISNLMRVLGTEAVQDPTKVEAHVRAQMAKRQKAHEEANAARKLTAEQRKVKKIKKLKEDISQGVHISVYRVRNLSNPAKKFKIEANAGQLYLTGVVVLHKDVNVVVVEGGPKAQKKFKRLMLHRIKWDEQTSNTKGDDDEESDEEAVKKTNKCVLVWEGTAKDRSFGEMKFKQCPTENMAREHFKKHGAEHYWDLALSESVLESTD
UniProt Q15366, sequence (Q15366 whole entry, looked up): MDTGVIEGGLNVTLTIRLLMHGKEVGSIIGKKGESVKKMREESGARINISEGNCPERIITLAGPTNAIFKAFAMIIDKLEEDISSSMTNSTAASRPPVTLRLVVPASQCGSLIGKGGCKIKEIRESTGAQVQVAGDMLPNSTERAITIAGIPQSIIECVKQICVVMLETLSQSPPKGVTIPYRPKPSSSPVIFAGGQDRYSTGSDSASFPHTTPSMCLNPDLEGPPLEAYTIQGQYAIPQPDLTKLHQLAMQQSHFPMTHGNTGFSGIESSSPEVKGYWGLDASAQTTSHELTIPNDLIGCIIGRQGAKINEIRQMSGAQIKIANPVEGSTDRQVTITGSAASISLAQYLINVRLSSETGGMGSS

Target	log2 fold change (bafetinib)	log2 fold change [1]	log2 fold change (nilotinib)	log2 fold change [2]	log2 fold change (dasatinib)	log2 fold change [3]	log2 fold change [4]	log2 fold change [5]	log2 fold change (tipifarnib)	log2 fold change (mubritinib)
PHF5A (UniProt Q7RTV0)	-0.097	-0.047	-0.018	0.012	0.102	0.086	-0.031	0.03	0.031	-0.025
POP1 (UniProt Q99575)	0.019	0.002	0.074	-0.018	0.039	-0.037	0.042	0.007	-0.036	-0.006
PLIN2 (UniProt Q99541)	-0.326	0.037	0.184	0.03	-0.219	0.04	-0.016	0.047	-0.105	0.027
PNN (UniProt Q9H307)	-0.08	-0.008	-0.028	-0.344 (active)	0.062	-0.039	0.028	0.231	0.255	-0.098
POLR2I (UniProt P36954)	-0.044	0.024	-0.026	0.233	0.079	0.338	-0.029	0.021	0.072	-0.054
PSMB4 (UniProt P28070)	0.051	-0.052	0	0.063	0.076	-0.015	-0.03	0.014	0.047	0.009
PTGES3 (UniProt Q15185)	-0.05	0.028	-0.044	-0.089	-0.142	-0.042	0.034	0.039	-0.119	-0.091
PIP4K2C (UniProt Q8TBX8)	0.663	-0.112	0.354	0.053	-0.042	1.25 (active)	0.144	0.568	-0.07	-0.084
PRKACB isoform 2 (UniProt P22694)	-0.06	0.04	-0.021	0.647 (active)	-0.021	-0.037	-0.013	-0.004	-0.144	0.051
PTPA (UniProt A6PVN8)	-0.122	-0.084	-0.134	0.008	0.075	0.013	-0.075	0.05	0.232	0.114
PML (UniProt P29590)	-0.078	0.029	-0.035	-0.046	-0.036	-0.037	-0.047	-0.003	0.014	-0.023
PTGFRN (UniProt Q9P2B2)	-0.061	-0.04	0.087	0.024	0.046	0.048	0.038	0.009	0.032	0.065
PLA2G15 (UniProt Q8NCC3)	-0.175	0.05	-0.001	-0.025	-0.036	-0.028	0.002	0.09	0.084	-0.05
PIKFYVE (UniProt Q9Y2I7)	-0.031	0.153	-0.015	0.045	-0.061	-0.092	0.005	0.031	0.108	0.017
PRPF4B (UniProt Q13523)	0.188	-0.096	0.153	-0.626 (active)	0.081	-0.163	0.005	-0.056	0.117	0.069
PGGHG (UniProt Q32M88)	-0.036	-0.001	0.012	0.023	0.009	-0.078	-0.152	0.058	-0.077	0.047

Target	log2 fold change (bafetinib)	log2 fold change [1]	log2 fold change (nilotinib)	log2 fold change [2]	log2 fold change (dasatinib)	log2 fold change [3]	log2 fold change [4]	log2 fold change [5]	log2 fold change (tipifarnib)	log2 fold change (mubritinib)
PLBD1 (UniProt Q6P4A8)	-0.143	0	0.021	-0.029	-0.063	-0.035	0.041	0.081	0.038	0.052
PRPF38A (UniProt Q8NAV1)	0.048	0.025	-0.006	-0.871 (active)	-0.033	-0.073	-0.011	-0.08	0.036	0.201
PRKCQ (UniProt Q04759)	-0.027	0.024	-0.051	-0.821 (active)	-0.171	0.003	0.069	0.031	-0.134	0.12
PRPF40A (UniProt O75400)	-0.014	0.005	-0.085	-0.058	-0.05	-0.135	0.082	0.048	0.045	-0.013
PRKD2 isoform 3 (UniProt Q9BZL6)	-0.16	0.045	-0.204	-0.698 (active)	-0.139	-0.145	0.057	0.045	-0.123	0.099
POLR2E (UniProt P19388)	0.055	-0.03	-0.007	0.112	0.025	0.306	-0.056	0.005	-0.088	0.023
PGK2 (UniProt P07205)	0.009	-0.036	0.066	0.096	0.11	-0.013	-0.137	-0.029	-0.006	-0.092
PRPF3 (UniProt O43395)	0.048	0.072	-0.044	-0.201	-0.114	-0.152	-0.149	0.018	-0.011	0.118
PIR (UniProt O00625)	-0.073	0.001	0.009	-0.006	-0.044	-0.014	-0.003	0.028	-0.069	0.11
PGM3 isoform 4 (UniProt O95394)	0.056	0.153	-0.022	0.021	-0.145	-0.003	0.106	0.02	-0.079	0.293 (active)
PDS5A (UniProt Q29RF7)	-0.055	0.008	-0.397	-0.164	-0.3	0.001	0.08	0.123	-0.231	0.157
PISD (UniProt Q9UG56)	-0.042	-0.007	-0.053	-0.003	-0.029	0.105	-0.068	-0.02	-0.005	0.103
PTK2B (UniProt Q14289)	-0.024	-0.063	0.14	0.104	-0.043	0.276	-0.113	-0.014	-0.521	-0.003
POTEI (UniProt P0CG38)	-0.052	-0.02	0.046	-0.049	0.087	0.043	-0.005	-0.003	-0.019	0.004
PCBP2 isoform 3 (UniProt Q15366)	0.037	0.083	-0.095	-0.156	-0.132	-0.058	0.007	0.018	-0.08	0.004
PCK2 (UniProt Q16822)	-0.052	0.027	-0.05	0.027	-0.035	-0.006	0.041	0.003	0	-0.022
